# From ChEMBL document CHEMBL1961873, “Compounds: GSK PKIS; Assays: Nanosyn kinase panel” (2012)
# Key:
# [1] = target: T1, Muscle, skeletal receptor tyrosine-protein kinase (Homo sapiens) (UniProt O15146); conditions: at 1 µM;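 note: reported value is the mean percent inhibition of MuSK kinase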
# T1 sequence (whole entry): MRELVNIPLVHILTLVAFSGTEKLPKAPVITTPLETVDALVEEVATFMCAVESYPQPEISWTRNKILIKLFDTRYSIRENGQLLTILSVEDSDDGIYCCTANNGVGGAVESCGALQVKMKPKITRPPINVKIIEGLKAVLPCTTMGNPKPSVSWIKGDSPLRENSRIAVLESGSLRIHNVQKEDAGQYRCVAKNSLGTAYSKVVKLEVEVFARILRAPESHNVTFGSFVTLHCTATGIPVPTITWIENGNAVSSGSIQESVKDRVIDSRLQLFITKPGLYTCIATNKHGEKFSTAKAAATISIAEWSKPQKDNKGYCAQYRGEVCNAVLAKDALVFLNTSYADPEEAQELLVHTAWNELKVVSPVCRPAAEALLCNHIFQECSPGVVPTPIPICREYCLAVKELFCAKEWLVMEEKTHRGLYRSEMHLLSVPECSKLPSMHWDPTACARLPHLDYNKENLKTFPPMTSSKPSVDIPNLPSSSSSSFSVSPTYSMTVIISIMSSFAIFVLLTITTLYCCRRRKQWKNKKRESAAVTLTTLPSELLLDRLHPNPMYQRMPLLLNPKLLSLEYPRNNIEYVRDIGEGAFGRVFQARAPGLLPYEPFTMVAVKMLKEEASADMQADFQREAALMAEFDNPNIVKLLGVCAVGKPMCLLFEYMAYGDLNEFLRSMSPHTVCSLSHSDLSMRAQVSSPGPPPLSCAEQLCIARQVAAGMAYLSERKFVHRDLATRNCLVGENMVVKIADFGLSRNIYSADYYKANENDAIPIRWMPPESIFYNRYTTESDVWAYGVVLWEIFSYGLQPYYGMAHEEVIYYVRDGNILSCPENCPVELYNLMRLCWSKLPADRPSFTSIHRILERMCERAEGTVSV
# [2] = target: Platelet-derived growth factor receptor alpha (Homo sapiens) (UniProt P16234); conditions: at 0.1 µM
# [3] = target: Platelet-derived growth factor receptor alpha (Homo sapiens) (UniProt P16234); conditions: at 1 µM
# [4] = test system: Platelet-derived growth factor receptor alpha (Homo sapiens), P16234 [D842V]; conditions: at 0.1 µM
# [5] = test system: Platelet-derived growth factor receptor alpha (Homo sapiens), P16234 [D842V]; conditions: at 1 µM
# [6] = test system: Platelet-derived growth factor receptor alpha (Homo sapiens), P16234 [T674I]; conditions: at 0.1 µM
# [7] = test system: Platelet-derived growth factor receptor alpha (Homo sapiens), P16234 [T674I]; conditions: at 1 µM
# [8] = test system: Platelet-derived growth factor receptor alpha (Homo sapiens), P16234 [V561D]; conditions: at 0.1 µM
# [9] = test system: Platelet-derived growth factor receptor alpha (Homo sapiens), P16234 [V561D]; conditions: at 1 µM
# [10] = target: Platelet-derived growth factor receptor beta (Homo sapiens) (UniProt P09619); conditions: at 0.1 µM
# [11] = target: Platelet-derived growth factor receptor beta (Homo sapiens) (UniProt P09619); conditions: at 1 µM
# [12] = target: Tyrosine-protein kinase FRK (Homo sapiens) (UniProt P42685); conditions: at 0.1 µM
# [13] = target: Tyrosine-protein kinase FRK (Homo sapiens) (UniProt P42685); conditions: at 1 µM
# [14] = target: Protein-tyrosine kinase 2-beta (Homo sapiens) (UniProt Q14289); conditions: at 0.1 µM
# [15] = target: Protein-tyrosine kinase 2-beta (Homo sapiens) (UniProt Q14289); conditions: at 1 µM
# [16] = target: Proto-oncogene tyrosine-protein kinase receptor Ret (Homo sapiens) (UniProt P07949); conditions: at 0.1 µM
# [17] = target: Proto-oncogene tyrosine-protein kinase receptor Ret (Homo sapiens) (UniProt P07949); conditions: at 1 µM
# [18] = test system: Proto-oncogene tyrosine-protein kinase receptor Ret (Homo sapiens), P07949 [V804L]; conditions: at 0.1 µM
# [19] = test system: Proto-oncogene tyrosine-protein kinase receptor Ret (Homo sapiens), P07949 [V804L]; conditions: at 1 µM
# [20] = test system: Proto-oncogene tyrosine-protein kinase receptor Ret (Homo sapiens), P07949 [Y791F]; conditions: at 0.1 µM
# Sequence of Proto-oncogene tyrosine-protein kinase receptor Ret (Homo sapiens), P07949 [Y791F] (P07949 whole entry Y791F): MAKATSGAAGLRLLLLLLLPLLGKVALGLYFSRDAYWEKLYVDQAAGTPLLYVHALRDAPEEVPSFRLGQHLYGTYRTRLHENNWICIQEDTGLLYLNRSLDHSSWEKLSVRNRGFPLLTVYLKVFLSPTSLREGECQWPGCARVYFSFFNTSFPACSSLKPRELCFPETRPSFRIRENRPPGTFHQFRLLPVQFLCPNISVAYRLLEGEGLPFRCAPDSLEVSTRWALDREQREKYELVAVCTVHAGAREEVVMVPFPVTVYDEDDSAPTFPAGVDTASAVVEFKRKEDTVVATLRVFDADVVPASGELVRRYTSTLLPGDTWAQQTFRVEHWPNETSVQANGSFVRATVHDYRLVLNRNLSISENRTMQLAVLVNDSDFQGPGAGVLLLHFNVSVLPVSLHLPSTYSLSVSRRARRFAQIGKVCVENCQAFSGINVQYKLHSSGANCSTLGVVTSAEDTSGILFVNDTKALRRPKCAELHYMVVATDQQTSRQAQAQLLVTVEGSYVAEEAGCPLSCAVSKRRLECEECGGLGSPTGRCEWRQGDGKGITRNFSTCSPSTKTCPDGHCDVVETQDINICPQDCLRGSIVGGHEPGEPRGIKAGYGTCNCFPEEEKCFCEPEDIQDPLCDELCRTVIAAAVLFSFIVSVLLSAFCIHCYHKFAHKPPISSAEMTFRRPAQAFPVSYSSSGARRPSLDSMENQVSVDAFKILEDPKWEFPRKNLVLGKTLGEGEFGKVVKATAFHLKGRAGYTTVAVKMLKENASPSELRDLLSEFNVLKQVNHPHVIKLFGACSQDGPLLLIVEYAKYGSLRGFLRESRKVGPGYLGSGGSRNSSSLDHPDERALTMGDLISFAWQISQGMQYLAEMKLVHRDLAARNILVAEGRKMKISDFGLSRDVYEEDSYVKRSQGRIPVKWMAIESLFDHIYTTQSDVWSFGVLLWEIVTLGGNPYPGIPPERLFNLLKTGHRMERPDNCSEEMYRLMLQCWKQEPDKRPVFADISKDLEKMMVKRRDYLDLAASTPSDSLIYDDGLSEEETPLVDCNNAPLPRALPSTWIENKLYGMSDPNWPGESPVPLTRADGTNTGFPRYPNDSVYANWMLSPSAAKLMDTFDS
# Sequence of Proto-oncogene tyrosine-protein kinase receptor Ret (Homo sapiens), P07949 [V804L] (P07949 whole entry V804L): as the sequence (P07949 whole entry Y791F) above, with F791Y, V804L counted along it
# Sequence of Platelet-derived growth factor receptor beta (Homo sapiens) (P09619 whole entry): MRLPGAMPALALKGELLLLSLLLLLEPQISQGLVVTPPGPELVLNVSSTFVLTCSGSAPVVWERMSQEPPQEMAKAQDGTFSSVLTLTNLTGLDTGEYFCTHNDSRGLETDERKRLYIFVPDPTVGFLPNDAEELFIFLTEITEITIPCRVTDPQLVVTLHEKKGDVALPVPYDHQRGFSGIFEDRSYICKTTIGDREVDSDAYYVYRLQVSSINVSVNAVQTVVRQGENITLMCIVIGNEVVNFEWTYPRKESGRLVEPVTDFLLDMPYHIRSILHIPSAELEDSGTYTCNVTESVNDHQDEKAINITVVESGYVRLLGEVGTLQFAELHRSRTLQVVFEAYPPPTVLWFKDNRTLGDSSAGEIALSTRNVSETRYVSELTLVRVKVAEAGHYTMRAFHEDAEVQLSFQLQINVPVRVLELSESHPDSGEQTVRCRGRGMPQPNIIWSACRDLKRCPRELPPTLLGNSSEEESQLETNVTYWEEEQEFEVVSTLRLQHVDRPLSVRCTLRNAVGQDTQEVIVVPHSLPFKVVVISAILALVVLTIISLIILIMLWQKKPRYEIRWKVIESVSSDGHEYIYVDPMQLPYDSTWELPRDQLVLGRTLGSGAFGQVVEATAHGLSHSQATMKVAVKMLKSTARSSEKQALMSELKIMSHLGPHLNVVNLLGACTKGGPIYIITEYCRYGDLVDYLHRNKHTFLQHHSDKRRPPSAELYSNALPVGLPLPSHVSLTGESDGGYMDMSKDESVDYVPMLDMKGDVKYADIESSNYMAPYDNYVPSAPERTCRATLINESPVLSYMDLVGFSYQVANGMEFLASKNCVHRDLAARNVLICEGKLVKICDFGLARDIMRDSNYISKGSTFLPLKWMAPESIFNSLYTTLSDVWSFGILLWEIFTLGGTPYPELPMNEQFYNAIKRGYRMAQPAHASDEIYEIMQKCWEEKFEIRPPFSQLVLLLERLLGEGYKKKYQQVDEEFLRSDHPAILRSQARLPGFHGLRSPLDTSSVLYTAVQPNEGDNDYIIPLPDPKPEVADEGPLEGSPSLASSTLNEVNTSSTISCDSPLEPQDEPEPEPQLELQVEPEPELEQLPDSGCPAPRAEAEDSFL
# Sequence of Protein-tyrosine kinase 2-beta (Homo sapiens) (Q14289 whole entry, looked up): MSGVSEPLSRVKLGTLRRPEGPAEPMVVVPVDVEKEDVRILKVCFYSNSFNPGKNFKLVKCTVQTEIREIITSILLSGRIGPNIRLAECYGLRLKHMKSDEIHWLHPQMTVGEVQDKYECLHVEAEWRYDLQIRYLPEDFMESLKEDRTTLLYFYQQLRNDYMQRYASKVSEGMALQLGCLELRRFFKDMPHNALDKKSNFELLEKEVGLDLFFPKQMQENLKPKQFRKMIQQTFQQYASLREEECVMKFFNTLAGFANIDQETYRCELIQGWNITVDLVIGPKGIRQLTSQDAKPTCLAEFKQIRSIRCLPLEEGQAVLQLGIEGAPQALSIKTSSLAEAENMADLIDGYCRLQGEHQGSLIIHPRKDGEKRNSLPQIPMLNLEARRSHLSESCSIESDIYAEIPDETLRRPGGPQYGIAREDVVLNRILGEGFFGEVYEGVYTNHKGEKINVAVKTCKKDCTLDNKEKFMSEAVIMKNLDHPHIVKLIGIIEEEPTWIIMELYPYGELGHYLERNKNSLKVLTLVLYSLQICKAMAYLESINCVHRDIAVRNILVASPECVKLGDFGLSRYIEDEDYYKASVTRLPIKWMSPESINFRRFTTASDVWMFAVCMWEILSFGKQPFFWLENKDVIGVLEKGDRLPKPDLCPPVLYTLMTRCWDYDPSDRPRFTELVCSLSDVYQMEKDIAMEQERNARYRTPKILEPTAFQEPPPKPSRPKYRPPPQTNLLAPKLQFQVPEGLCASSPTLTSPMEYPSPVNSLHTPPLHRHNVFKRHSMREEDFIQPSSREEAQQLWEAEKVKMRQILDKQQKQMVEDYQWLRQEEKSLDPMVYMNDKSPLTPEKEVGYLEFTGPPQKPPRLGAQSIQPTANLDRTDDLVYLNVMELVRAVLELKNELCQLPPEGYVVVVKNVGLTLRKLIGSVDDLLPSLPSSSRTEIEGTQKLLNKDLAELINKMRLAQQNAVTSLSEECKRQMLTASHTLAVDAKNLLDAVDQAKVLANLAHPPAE
# Sequence of Tyrosine-protein kinase FRK (Homo sapiens) (P42685 whole entry): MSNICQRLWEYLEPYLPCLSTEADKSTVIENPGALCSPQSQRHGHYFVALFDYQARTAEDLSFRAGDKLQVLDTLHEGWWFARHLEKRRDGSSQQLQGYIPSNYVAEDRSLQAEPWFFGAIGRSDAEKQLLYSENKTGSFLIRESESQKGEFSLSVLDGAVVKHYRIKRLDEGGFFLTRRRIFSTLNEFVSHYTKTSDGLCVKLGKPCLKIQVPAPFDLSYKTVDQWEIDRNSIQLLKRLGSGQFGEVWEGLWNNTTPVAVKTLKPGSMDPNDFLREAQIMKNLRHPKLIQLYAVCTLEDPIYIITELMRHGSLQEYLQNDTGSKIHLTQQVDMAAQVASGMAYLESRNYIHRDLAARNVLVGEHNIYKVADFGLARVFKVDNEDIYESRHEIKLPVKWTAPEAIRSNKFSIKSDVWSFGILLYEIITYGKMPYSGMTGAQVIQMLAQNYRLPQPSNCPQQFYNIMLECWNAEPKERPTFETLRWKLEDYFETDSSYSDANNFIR
Structure (SMILES),inhibition [1] [%],inhibition [2] [%],inhibition [3] [%],inhibition [4] [%],inhibition [5] [%],inhibition [6] [%],inhibition [7] [%],inhibition [8] [%],inhibition [9] [%],inhibition [10] [%],inhibition [11] [%],inhibition [12] [%],inhibition [13] [%],inhibition [14] [%],inhibition [15] [%],inhibition [16] [%],inhibition [17] [%],inhibition [18] [%],inhibition [19] [%],inhibition [20] [%]
Nc1ncc(-c2cccc(S(N)(=O)=O)c2)c2scc(-c3ccc(F)c(Cl)c3)c12,1.44,18.9,72.1,7.66,42.4,4.52,10.5,36.8,78.1,14.8,53.4,2.22,14.2,2.23,20.8,11.8,49,5.58,7.48,12.4
CN1CCC(n2cnc(-c3ccc(F)cc3)c2-c2ccnc(Nc3ccccc3)n2)CC1,2.15,8.81,22.1,4.56,18.6,5.9,5.98,5.65,15.5,7.67,44.7,0.85,1.83,4.25,5.64,6.59,18.3,4.17,7.13,7.03
NS(=O)(=O)c1ccc(N/N=C2\C(=O)Nc3ccc4ncccc4c32)cc1,49.5,58.9,82.2,63.4,92.3,16.7,73.6,54.5,92.4,63.2,82.8,0.32,4.11,6.43,43.2,37.3,78.9,57.7,82.7,45.3
O=C(O[C@H]1CN[C@H](C#Cc2cc3ncnc(Nc4ccc(Cc5ccccc5)cc4)c3s2)C1)N1CCOCC1,-2.65,-1.51,7.66,-1,2.55,1.75,3.96,-0.15,1.53,2.34,0.85,1.3,1.99,0.11,-6.94,3.39,5.06,1.75,2.21,1.94
CCn1c(-c2nonc2N)nc2c(C#CC(C)(C)O)nc(OC[C@H](N)c3ccccc3)cc21,5.52,4.66,43.8,12.2,61.6,9.88,47,4.88,42.3,13,57.2,-0.38,2.68,1.28,9.96,6.89,38,1.38,6.67,18.6
CCc1nn2ncccc2c1-c1ccnc(NC2CC2)n1,3.55,4.59,8.05,1.28,5.3,4.48,5.6,3.69,5.92,4.03,13.8,1.9,1.77,-3.19,2.45,3.64,2.46,3.6,2.94,5.5
Cc1cccc2c1NC(=O)/C2=N\Nc1ccc(S(N)(=O)=O)cc1,5.17,7.81,17.4,0.21,8.1,3.33,7.27,13.4,41.3,2.52,10.2,1.71,0.62,3.22,9.89,1.83,5.76,3.14,7.11,2.74
NC(=O)c1sc(-n2cnc3ccc(C(F)(F)F)cc32)cc1OCc1ccccc1Br,2.38,4.59,11,1.61,5.02,5.32,5.62,3.53,4.84,-1.07,7.98,2.51,2.35,9.64,12.8,1.18,4.33,2.41,3.36,3.67
COc1ccc(-c2oc3ncnc(N)c3c2-c2ccc(NC(=O)Nc3cc(C(F)(F)F)ccc3F)cc2)cc1,101,38.6,88.9,6.4,54.4,18,72.1,26.6,86.2,20.2,80.4,11.5,65,18.8,91,89,93.6,69.5,87.8,74.4
CCNC(=O)O[C@H]1CN[C@H](C#Cc2cc3ncnc(Nc4ccc(OCc5cccc(F)c5)c(Cl)c4)c3s2)C1,3.77,5.36,8.44,1.55,1.32,4.01,3.06,1.45,1.92,2.77,5.63,1.7,1.79,9.03,7.74,2,3.91,2.16,0.84,1.93
CN(C)CCOc1ccc(-c2nc(-c3ccncc3)c(-c3ccc4c(c3)CC/C4=N\O)[nH]2)cc1,3.72,8.1,15.9,0.79,3.47,3.47,8.38,2.97,5.35,4.84,15.7,2.18,1.99,5.76,10.5,5.96,7.06,3.07,6.45,2.28
CC(=O)Nc1cccc(C#Cc2cncnc2Nc2ccc(OCc3cccc(F)c3)c(Cl)c2)c1,6.82,8.71,15.1,1.39,1.82,5.24,1.24,-4.05,4.74,3.29,6.94,0.81,2.51,-2.17,4.14,6.84,11,5.7,9.51,13.3
COc1cc2c(cc1Nc1nc(Nc3ccsc3C(N)=O)c3cc[nH]c3n1)N(C(=O)CN(C)C)CCC2(C)C,62.4,21.6,63.2,5.04,20.5,8.69,16.9,13.1,46.1,15.1,62.7,2.92,8.45,88.3,96.7,8.13,14.1,12.9,38.1,8.97
CC(C)COC(=O)c1ccc2c(c1)/C(=C/Nc1ccc(S(N)(=O)=O)cc1)C(=O)N2,51.3,53.2,84.3,60.7,93.1,4.41,38.9,44.7,88.4,66.3,86,-0.58,1.92,2.4,16.5,34,78,54.5,82.4,25.2
Fc1cccc(COc2ccc(Nc3ncnc4sc(-c5ccco5)cc34)cc2Cl)c1,3.44,13.5,19.9,3,2.87,6.38,15.5,6.49,4.1,7.85,15,4.23,3.25,6.41,5.02,3.58,5.02,5.96,11.1,8.01
c1cc(-c2cnn3nc(N4CCOCC4)ccc23)nc(NC2CC2)n1,9.05,31.9,76.8,21.2,75.8,2.78,17.5,18.1,72.4,12.5,51.7,1.71,1.99,15.8,15.4,5.62,15.6,3.15,8.37,6.04
CS(=O)(=O)CCNCc1coc(-c2ccc3ncnc(Nc4ccc(OCc5ccccc5)cc4)c3c2)c1,4.59,7.28,11.5,3.71,4.82,3.65,6.58,3.61,12.8,3.03,5.87,1.08,0.27,3.8,3.38,3.04,8.54,3.88,5.06,6.2
FC(F)(F)c1cccc(-c2nn3ncccc3c2-c2ccnc(Nc3ccc4c(c3)OCCO4)n2)c1,2.21,5.63,15.1,3.38,5.8,2.79,3.91,1.96,15.8,6.05,14.4,0.89,5.26,-0.64,13.1,7.52,31.8,4.11,2.86,7.75
CCOc1ccc2c(-c3ccnc(Nc4cccc(C(F)(F)F)c4)n3)cnn2n1,1.27,9.61,27.3,2.8,10.2,3.74,9.48,2.96,15.9,7.67,20.5,2.02,0.63,-2,3.33,0.9,5.18,5.38,6.22,7.78
N#Cc1c(NC(=O)c2ccc(F)cc2)sc2c1CCCC2,2.55,5.56,7.32,1.23,1,3.5,3.1,0.92,3.17,1.37,5.64,0.6,1.01,1,1.23,0.59,-0.03,1.83,2.29,1.07
COc1ccc2c(-c3ccnc(Nc4cccc(OC(F)(F)F)c4)n3)cnn2n1,11.5,9.71,30.5,-0.9,13.4,7.01,9.76,5.14,19.4,4.02,32.6,1.94,1.99,14.4,59.9,3.2,8.79,3.12,12.5,1.41
CNC(=O)c1cncc(/C=C/c2ccccc2Cl)c1,8.03,7.6,19.1,-1.08,4.93,2.9,2.13,4.99,23.1,7.75,20,0.04,0.05,-1.7,-0.21,4.56,7.64,0.9,10,0.47
CC(=O)NCc1cccc(C#Cc2cncnc2Nc2ccc(OCc3cccc(F)c3)c(Cl)c2)c1,3.72,0.56,6.14,1.48,1.63,2.23,3.66,5.19,2.8,0.9,6.15,1.61,1.03,3.96,0.92,3.99,20.2,2.58,6.73,1.6
CC1=C(C(=O)Nc2cc(Cl)c3[nH]ncc3c2)C(c2ccc(C(F)(F)F)cc2)CC(=O)N1 (stereo not given),9.6,4.87,8.87,2.44,4.3,5.17,7.54,4.08,4.27,0.58,3.69,3.64,7.85,5.71,9.35,4.22,15.2,4.98,33.3,2.42
COc1cc(/C=N/Nc2ncnc3[nH]ncc23)ccc1O,22.6,27.3,72.4,28.4,80.8,3.77,16.5,25,76.3,21.9,67,2.72,3.55,11.4,29.7,59,83.4,17.8,68.6,56.7
O=C(Nc1n[nH]c2cc(-c3ccc(F)cc3)ccc12)C1CC1,4.55,4.52,14.6,4.21,12.9,3.24,8.33,4.41,13.2,2.29,7.77,1.74,2.21,9.12,9.39,2.79,3.73,2.36,3.06,4.2
